The text below walks through data of PubChem BioAssay.

Each structure is given as a SMILES string.

A short description of this test: compound effects on multiple myeloma cell viability – MM1S, calcein-AM fluorescence, 48 h, basal, profiling panel (AID 1165).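 Also: viability of MM1S multiple myeloma cells under basal unstimulated conditions; test concentration not given here.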 The following applies: higher = more signal.
Regarding `COC(=O)[C@@]1(Cc2ccc(OC)cc2)[C@H]2c3cc(C(=O)N(C)C)n(Cc4ccc(C)o4)c3C[C@H]2CN1C(=O)c1ccccc1`, the z-score was -1.92.

Turning to `CCCCCN1CC=CC23O[C@@H]4/C=C\CCC(C)OC(=O)C4[C@H]2C(=O)N(C(CO)C(C)C)[C@@H]3C1=O` (stereo partly specified), the z-score was 1.82.

Consider `CCOC(=O)C[C@H]1[C@H](OC(=O)c2ccccc2-c2ccccc2)[C@@H](NC(=O)c2ccc3ccccc3n2)c2cc(OCCCO)ccc2N1C(=O)Cc1ccc(OC)cc1`, for which the z-score was 0.0554.

Consider `O=C1OCCC/C=C\[C@H]2OC34C=CCN(c5ccc6ccccc6c5)C(=O)[C@H]3N(CCO)C(=O)[C@@H]4C12` (stereo partly specified), for which the z-score was 1.3.

As for `O=C1N(Cc2ccccc2)c2ccccc2C[C@]12N=C(c1ccc(OCCCO)cc1)O[C@@H]2c1ccccc1`, the z-score is -2.32.

With `O[C@@H](Cc1ccccc1)[C@@H](/C=C/C1CC1)N(CC#Cc1ccccc1)Cc1ccccc1Br`, the z-score was 0.0144.

As for `O=C(C1N=C(c2ccc(OCCCO)cc2)N(c2ccccc2)O1)N1CCCCC1` (stereo unspecified), the z-score was 0.301.

For the molecule `CC(C)[Si]1(C(C)C)OCc2cc(-c3ccc(-c4ccc(Cl)c(Cl)c4)o3)nc(-c3ccccc3)c21`, the z-score is -1.77.

Turning to `COc1ccc([Si](C)(C)[C@@H]2[C@@H](CCO)O[C@]3(C(=O)N(Cc4ccccc4)c4ccc(NC(=O)[C@H](C)O)cc43)[C@H]2C)cc1`, the z-score was -2.62.

For the molecule `COc1cc(NN2C(C(O)c3ccc(N(C)C)cc3)C=CC3C(=O)N(c4ccccc4)C(=O)C32)cc(OC)c1OC` (stereo unspecified), the z-score was -0.0191.

In the case of `Cn1cccc1C(O)C1C=CC2C(=O)N(c3ccccc3)C(=O)C2N1Nc1ccccc1` (stereo unspecified), the z-score was -0.615.

Consider `CCOC(=O)C=Cc1cccc(C)c1O`, for which the z-score is -0.536.

Take `COC(=O)C1=CC(CCCO)=CC(c2cccs2)N(Cc2cccc(OC(F)(F)F)c2)C=C1C(=O)OC` (stereo unspecified): the z-score was -2.69.

As to `[N-]=[N+]=Nc1ccccc1[C@@H]1OC(c2ccc(OCCCO)cc2)=N[C@]1(Cc1ccccc1)C(=O)N1CCCCC1`, the z-score is -2.91.

As for `C=CCNC(=O)[C@@H]1[C@H]2C(=O)O[C@H](c3ccccc3)[C@H](c3ccccc3)N2[C@H](c2ccc(O)cc2)[C@@]12C(=O)N(C(=O)OCCOC)c1ccc(C#CC3=CCCCC3)cc12`, the z-score was -2.13.

For the molecule `CCOC(=O)C[C@H]1[C@H](OC(=O)c2cc3ccccc3oc2=O)[C@@H](NC(=O)CC(C)C)c2cc(OCCCO)ccc2N1C(=O)c1ccc2ccccc2n1`, the z-score was -0.18.

In the case of `NCCCCCNC(=O)[C@@H]1C[C@@H]2C(=O)N[C@@H](CCCCN)C(=O)N2[C@@H]1c1ccc(O)cc1`, the z-score was -0.29.

Regarding `CC(C)C(CO)N1C(=O)[C@@H]2C3C(=O)OCCC/C=C\[C@H]3OC23C=CCN(Cn2nnc4ccccc42)C(=O)[C@@H]13` (stereo partly specified), the z-score is 1.

For the molecule `[N-]=[N+]=NCc1ccccc1C[C@@]1(C(N)=O)N=C(c2ccc(OCCCO)cc2)O[C@@H]1c1ccccc1`, the z-score is -3.04.

For `CCOC(=O)C[C@H]1[C@H](OC(=O)c2ccc(C(=O)c3ccccc3)cc2)[C@@H](NC(=O)CC(C)C)c2cc(OCCCO)ccc2N1C(=O)c1ccccc1`, the z-score is 0.0631.

For the molecule `CC(C)[Si](C#C[Si](C(C)C)(C(C)C)C(C)C)(O[C@H](c1ccccc1)c1cn(Cc2ccccc2)nn1)C(C)C`, the z-score is 1.01.

Turning to `COC(=O)C/C=C/C[C@]1(O)C(=O)N(C)c2ccccc21`, the z-score is 0.672.

As for `CN1C(=O)C2C=CC(C(O)c3cccn3C)N(Nc3ccc([N+](=O)[O-])cc3[N+](=O)[O-])C2C1=O` (stereo unspecified), the z-score is -2.1.

Regarding `C=CCN1Cc2ccccc2[C@@H]2OC(c3ccc(OCCCO)cc3)=N[C@]2(CC=C)C1=O`, the z-score was -2.62.

For the molecule `CCCC=C(CCC)[C@@H](NP(=O)(c1ccccc1)c1ccccc1)c1ccc(-c2ccccc2)cc1`, the z-score was -1.67.

In the case of `C=C(COC)C(=O)CC[C@@H](OC(C)=O)c1cccc(OCCO)c1`, the z-score is -3.46.

Take `CCOC(=O)C1=CC[C@@H](c2ccccc2F)N(S(=O)(=O)c2ccc(C)cc2)[C@H]1c1ccccc1`: the z-score was -1.47.

In the case of `O=C1O[C@H](c2ccccc2)[C@H](c2ccccc2)N2[C@H]1[C@@H](C(=O)O)[C@]1(C(=O)Nc3ccc(C#CCCO)cc31)[C@H]2c1ccccc1OCCO`, the z-score was 0.0409.

With `COc1cc2c(cc1O)C(C1CC1)N(C)CC2` (stereo unspecified), the z-score was 0.533.

Turning to `COC(=O)[C@@]1(Cc2ccc(OC)cc2)[C@H]2c3cc(C(=O)N4CCCC4)n(CCO)c3C[C@H]2CN1C(=O)c1ccccc1`, the z-score was -1.25.

As to `[N-]=[N+]=Nc1ccccc1C[C@]1(C(=O)N2CCOCC2)COC(c2ccc(OCCCO)cc2)=N1`, the z-score was -1.43.

On to `O=C1C2C=CC(C(O)c3ccco3)N(Nc3ccccc3F)C2C(=O)N1c1ccccc1` (stereo unspecified), for which the z-score was -0.142.

On to `CCCCCN1CC=CC23O[C@@H]4/C=C\CCCOC(=O)C4[C@H]2C(=O)N(C(C)CO)[C@@H]3C1=O` (stereo partly specified), for which the z-score was 1.16.

As to `COC(=O)c1c(CC[C@@H](CO)NC(=O)N2CCC[C@H]2Cn2cc(C3(O)CCCCC3)nn2)oc(C(C)=O)c1C(=O)OC`, the z-score is 0.205.

For the molecule `CCCCNC(=O)c1ccc(C#CC(C)(C)C)c(OC(C)=O)c1`, the z-score was 0.13.

On to `COc1ccccc1CN1C(=O)c2ccccc2[C@](Cc2ccccc2I)(C(=O)O)[C@@H]1c1ccc(CO)cc1`, for which the z-score was -0.616.
